This is a sample that favours compounds with a hit; in the whole collection about 2.4% have one here.
MEKK2 mut-MEK5 = signal of MEK5 binding to mutant human MEKK2 PB1 domain; percent response, % at 10 µM; hit rate 0.35% among 290,000; bead flow cytometry, Alexa488-MEK5 binding to MEKK2 mutant; in the data active means percent response above about 24%, passing the limit was not always enough
MEKK2wt PB1 HTS = raises or lowers MEK5 binding to wildtype human MEKK2 PB1 domain; Q9Y2U5; bead flow cytometry, Alexa488-MEK5 binding to MEKK2 WT; actives lie on both sides; binding response (% of control), % at 10 µM; hit rate 1.1% among 290,000; AID 1531; in the data active means binding response below about 67% or above about 130%
MEKK3 PB1 HTS = modulators (inhibitors or enhancers) of MEK5 binding to human MEKK3 PB1 domain; hit rate 1.4% among 290,000; binding response (% of control), % at 10 µM; Q99759; bead-based flow cytometry, Alexa488-MEK5 binding to MEKK3; actives lie on both sides; 0 = blocked by unlabeled MEK5, 100 = vehicle;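 active means binding response more than 3 SD above or below the average of its plate-row segment, actives on both sides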;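 further: Alexa488 bead fluorescence after subtracting the streptavidin-only scavenger bead signal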
Target sequence (Q99759 whole entry, looked up, the tested form may be a part): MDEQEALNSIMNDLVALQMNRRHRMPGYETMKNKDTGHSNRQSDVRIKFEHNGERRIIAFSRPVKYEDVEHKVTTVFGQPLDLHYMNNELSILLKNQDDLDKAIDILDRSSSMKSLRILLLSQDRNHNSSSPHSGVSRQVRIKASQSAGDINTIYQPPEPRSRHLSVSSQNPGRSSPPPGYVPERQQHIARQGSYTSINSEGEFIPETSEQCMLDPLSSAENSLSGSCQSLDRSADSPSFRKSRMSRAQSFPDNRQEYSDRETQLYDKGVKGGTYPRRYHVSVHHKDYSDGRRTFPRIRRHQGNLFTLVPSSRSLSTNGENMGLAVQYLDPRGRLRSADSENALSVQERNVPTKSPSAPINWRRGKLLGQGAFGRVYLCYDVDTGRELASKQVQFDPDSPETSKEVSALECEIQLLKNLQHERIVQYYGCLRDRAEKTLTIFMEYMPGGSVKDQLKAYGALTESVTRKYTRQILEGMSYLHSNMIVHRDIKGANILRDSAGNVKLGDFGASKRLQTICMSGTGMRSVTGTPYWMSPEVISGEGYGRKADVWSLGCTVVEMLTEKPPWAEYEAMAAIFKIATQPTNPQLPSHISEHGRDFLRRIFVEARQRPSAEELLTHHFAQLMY
Arbovirus anti = blocks arbovirus infection; AID 1251; inhibition, % at 10 µM; arbovirus infection cell-based antiviral screen; hit rate 0.37% among 200,000; in the data active means inhibition above about 30%
Pf gametocyte = kills late stage P. falciparum gametocytes; P. falciparum stage V gametocytes, ATP luminescence, 24 h; inhibition, % at 10.9 µM; hit rate 0.065% among 150,000; AID 743093;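 active means inhibition above the mean plus 3 SD of compounds within the control limits, set per campaign, cut at about 38% in these data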;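 further: 0% = DMSO wells and 100% = medium only without gametocytes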
MEKK2wt confirm = raises or lowers MEK5 binding to wildtype human MEKK2, retest. shares compounds with MEKK3 PB1 HTS. bead flow cytometry, Alexa488-MEK5 binding to MEKK2 WT; actives lie on both sides. binding response (% of control), % at 10 µM. hit rate 2.4% among 5,900. AID 1892; in the data active means binding response below about 16% or above about 210%; inactive means in between
MEKK2mut-MEK5 = signal of MEK5 binding to mutant human MEKK2, retest. bead flow cytometry, Alexa488-MEK5 binding to MEKK2 mutant. hit rate 2% among 5,900. AID 1893. shares compounds with MEKK3 PB1 HTS. percent response, % at 10 µM; in the data active means percent response mostly above about 71%, no sharp cut-off; inactive means mostly below about 38%;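 further: higher means compound restores mutant binding toward wildtype level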
MEKK3 confirm = confirmation of inhibitors of MEK5 binding to human MEKK3; shares compounds with MEKK3 PB1 HTS; binding response (% of control), % at 10 µM; hit rate 1.8% among 5,900; bead flow cytometry, Alexa488-MEK5 binding to MEKK3; active compounds read low;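 active means binding response below 72% of control, or above a set upper limit, though filed actives all read lower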;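 further: 100% = DMSO only wells and 0% = binding blocked by excess unlabeled MEK5; lower values mean stronger disruption of MEK5 binding to MEKK3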
The depositor's hits bear a star; [ ] = remark or other dose.

COC(=O)[C@]1(C)N[C@H](c2ccc(-c3ccc(F)cc3)cc2)[C@@H]2C(=O)N(C)C(=O)[C@@H]21 was read as Pf gametocyte 21.
`CC1(C)NC(=O)N(CCOc2ccc([N+](=O)[O-])cc2)C1=O` gave MEKK2 mut-MEK5 -40, MEKK2wt PB1 HTS 49, MEKK3 PB1 HTS 42*[inhibitor], Arbovirus anti 5, MEKK2wt confirm 97, MEKK2mut-MEK5 0 and MEKK3 confirm 100.
Screening C(#Cc1ccccc1)C[N+]1(CC#Cc2cccc3ccccc23)CCOCC1 returned MEKK2 mut-MEK5 1, MEKK2wt PB1 HTS 154*, MEKK3 PB1 HTS 103, Arbovirus anti -11, Pf gametocyte -21, MEKK2wt confirm 145, MEKK2mut-MEK5 24 and MEKK3 confirm 104.
For Cc1ccc(/C=N/NC(=O)c2c(C)nc3ccc(Cl)cn23)cc1 the results were Pf gametocyte -5.
For CCOC(=O)Cc1csc(NC(=S)NC(=O)c2cccc([N+](=O)[O-])c2)n1 the results were MEKK2 mut-MEK5 1, MEKK2wt PB1 HTS 108, MEKK3 PB1 HTS 139*, Arbovirus anti -4, MEKK2wt confirm 106, MEKK2mut-MEK5 4 and MEKK3 confirm 103.
For N#Cc1c(N)sc(=S)c2c1CCCC2 the results were MEKK2 mut-MEK5 -9, MEKK2wt PB1 HTS 66*[inhibitor], MEKK3 PB1 HTS 87, Arbovirus anti 0, MEKK2wt confirm 92, MEKK2mut-MEK5 -1 and MEKK3 confirm 104.
CN(C)CCCN(C(=O)c1ccc(S(=O)(=O)N2CCCCCC2)cc1)c1nc2ccc(F)cc2s1 was read as MEKK2 mut-MEK5 21, MEKK2wt PB1 HTS 158*, MEKK3 PB1 HTS 110, MEKK2wt confirm 154, MEKK2mut-MEK5 37 and MEKK3 confirm 105.
Screening C#CCOCCOCCOCCNc1nc(N2CCN(C(=O)[C@H]([C@@H](C)CC)n3cc(CCCN=C(N)N)nn3)CC2)nc(N2CCN(C(=O)[C@H](CCCCN)n3cc(CCCC)nn3)CC2)n1 returned MEKK2 mut-MEK5 21, MEKK2wt PB1 HTS 172*, MEKK3 PB1 HTS 106, Arbovirus anti -2, Pf gametocyte -1, MEKK2wt confirm 174, MEKK2mut-MEK5 31 and MEKK3 confirm 102.
For COCCNC(=O)COc1ncnc2scc(-c3ccc(F)cc3)c12 the results were MEKK2 mut-MEK5 6, MEKK2wt PB1 HTS 127, MEKK3 PB1 HTS 143*, Arbovirus anti 1, Pf gametocyte 18, MEKK2wt confirm 110, MEKK2mut-MEK5 7 and MEKK3 confirm 106.
For CCN(CC)S(=O)(=O)c1ccc(-c2cc(C(=O)OC)sc2C(F)(F)F)cc1 the results were MEKK2 mut-MEK5 23, MEKK2wt PB1 HTS 126, MEKK3 PB1 HTS 130*, Pf gametocyte 16, MEKK2wt confirm 106, MEKK2mut-MEK5 2 and MEKK3 confirm 100.
`O=C(COC(=O)CCC(=O)c1cccs1)NC(=O)c1ccc(OC(F)F)cc1` gave MEKK2 mut-MEK5 -1, MEKK2wt PB1 HTS 98, MEKK3 PB1 HTS 103, Arbovirus anti 8 and Pf gametocyte 14.
CCOc1ccc(Cl)cc1CSc1ncn[nH]1 was read as MEKK2 mut-MEK5 -31, MEKK2wt PB1 HTS 1.0*[inhibitor], MEKK3 PB1 HTS 1.0*[inhibitor], Arbovirus anti 7, Pf gametocyte -2, MEKK2wt confirm 96, MEKK2mut-MEK5 -15 and MEKK3 confirm 88.
CC(=O)N1CC(=O)N(Cc2ccccc2)/C(=C/c2ccccc2)C1=O was read as MEKK2 mut-MEK5 4, MEKK2wt PB1 HTS 118, MEKK3 PB1 HTS 132*, Arbovirus anti -1, Pf gametocyte -28, MEKK2wt confirm 97, MEKK2mut-MEK5 -4 and MEKK3 confirm 100.
For Fc1cccc(NC(=S)NCCCN2CCOCC2)c1 the results were MEKK2 mut-MEK5 -3, MEKK2wt PB1 HTS 95, MEKK3 PB1 HTS 98, Arbovirus anti 9 and Pf gametocyte -44.
O=C(COc1ccc(C2SCCS2)cc1)Nc1ccc(Cl)cc1 was read as MEKK2 mut-MEK5 -15, MEKK2wt PB1 HTS 79, MEKK3 PB1 HTS 72*[inhibitor], Pf gametocyte -1, MEKK2wt confirm 99, MEKK2mut-MEK5 -3 and MEKK3 confirm 101.
For CC(C)CN(CCNC(=O)CN1C(=O)COc2ccc(S(=O)(=O)N3CCC(C)CC3)cc21)CC(C)C the results were MEKK2 mut-MEK5 4, MEKK2wt PB1 HTS 107 and MEKK3 PB1 HTS 102.
`CCOC(=O)C1CCN(C(=O)CSc2ccc(Cl)cc2)CC1` gave MEKK2 mut-MEK5 1, MEKK2wt PB1 HTS 108, MEKK3 PB1 HTS 129*, Arbovirus anti -3, Pf gametocyte -10, MEKK2wt confirm 100, MEKK2mut-MEK5 -5 and MEKK3 confirm 100.
Screening CCN1CCN(C(=O)C(=O)c2cn(CC(=O)N3CCCC3)c3ccccc23)CC1 returned MEKK2 mut-MEK5 -4, MEKK2wt PB1 HTS 100 and MEKK3 PB1 HTS 99.
CC1CCN(C(=O)CN(c2ccc3c(c2)OCCO3)S(=O)(=O)c2ccccc2)CC1 was read as MEKK2 mut-MEK5 -4, MEKK2wt PB1 HTS 100 and MEKK3 PB1 HTS 98.
Screening O=C(c1ccccc1)C(Nc1ccccn1)c1ccccc1 (centres undefined) returned MEKK2 mut-MEK5 -3, MEKK2wt PB1 HTS 99, MEKK3 PB1 HTS 102, Arbovirus anti 2 and Pf gametocyte -37.
For COc1ccccc1NC(=O)C(CC=C(Cl)Cl)C(C)=O (centres undefined) the results were MEKK2 mut-MEK5 2, MEKK2wt PB1 HTS 104, MEKK3 PB1 HTS 100 and Arbovirus anti -1.
`O=C(CN1CCCc2ccccc21)N/N=C/c1ccc(F)cc1F` gave MEKK2 mut-MEK5 -1, MEKK2wt PB1 HTS 100, MEKK3 PB1 HTS 109 and Pf gametocyte -6.
`Cc1ccc(CSc2nnc(-c3ccncc3)n2N)cc1` gave MEKK2 mut-MEK5 5, MEKK2wt PB1 HTS 107, MEKK3 PB1 HTS 107 and Pf gametocyte -1.
CC(C)C(=O)Nc1cccc(C(=O)Nc2ccc(S(=O)(=O)Nc3nccs3)cc2)c1 was read as MEKK2 mut-MEK5 0, MEKK2wt PB1 HTS 95 and MEKK3 PB1 HTS 99.
Screening CCCCC1=C([O-])C2N=CC=CC2=[N+](c2ccccn2)C1=O (centres undefined) returned MEKK2 mut-MEK5 0, MEKK2wt PB1 HTS 102, MEKK3 PB1 HTS 138*, Arbovirus anti -2, Pf gametocyte -11, MEKK2wt confirm 35, MEKK2mut-MEK5 -25 and MEKK3 confirm 82.
